This is a sample that favours compounds with a hit; in the whole collection about 2.2% have one here.
aSyn UTR inh = MLPCN primary screen, SNCA 5' untranslated region | alpha-synuclein 5'UTR reporter, inhibitor activity | 300,000 tested, 0.82% active | inhibition, % (tested at 7.5 µM); in the data active = inhibition above about 60%;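 note: H4 neuroglioblastoma cells stably carrying SNCA 5'UTR luciferase fusion; 0% = DMSO wells and 100% = positive control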
KLF5 inh = KLF5 expression inhibitors, primary screen, DLD-1 cells, luminescence | AID 1700, 2009 | DLD-1 KLF5 promoter-luciferase reporter | inhibition, % at 5 µM | 290,000 tested, 0.23% active;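 active = inhibition above a per-plate limit of that plate's mean compound inhibition plus 3 SD, cut at about 60% in these data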;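 note: 0% = DMSO wells and 100% = LY294002 at 200 µM; higher means less KLF5 promoter-driven luciferase light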
APP transl inh = inhibitors of APP translation via 5'UTR reporter, primary screen, APP 5'UTR luciferase, SH-SY5Y cells. 190,000 tested, 0.82% active. inhibition, % at 2 µM. SH-SY5Y APP 5'UTR-luciferase reporter, luminescence. AID 1285, 2008;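 active = inhibition above a set limit, derived from the sample mean plus 3 SD, cut at about 45% in these data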
Ba/F3 V617F tox = reduced viability of JAK2V617F-dependent Ba/F3 cells, primary screen, JAK2V617F inhibitor project, cell-based, Ba/F3 EpoR-JAK2V617F, luminescence | ATP luminescence | inhibition, % at 5.6 µM | 220,000 tested, 1.1% active;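 active = inhibition above the campaign mean plus 3 SD over all tested compounds, cut at about 24% in these data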;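 note: cytokine-independent growth of Ba/F3 cells driven by EpoR plus mutant JAK2; 0% = DMSO-treated cells and 100% = JAK inhibitor I control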
IEC-6 cytotox = cytotoxicity in IEC-6 intestinal epithelial cells, primary screen, cytotoxicity control for KLF5 inhibitor project, cell-based, luminescence. IEC-6 cytotoxicity, luminescence viability. inhibition, % at 5 µM. 290,000 tested, 0.78% active. AID 1825, 2009; in the data active = inhibition above about 22%;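 note: 0% = plate median of test compound wells and 100% = cytotoxic reference compound wells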
BaF3 parental = parental Ba/F3 cell viability inhibition, counter-screen for JAK2V617F inhibitor project, murine pro-B, CellTiter-Glo luminescence; CellTiter-Glo ATP luminescence; inhibition, % at 5.6 µM; 220,000 tested, 1.1% active;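 active = inhibition above a per-campaign cutoff, the mean inhibition of all tested compounds plus 3 SD, cut at about 27% in these data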;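 note: 0% = DMSO wells and 100% = JAK Inhibitor I control wells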
* marks the source's active call; other numbers are inactive results.

Screening CCOC(=O)c1cc(-c2ccccc2)sc1NC(=O)COC(=O)c1cccc(S(N)(=O)=O)c1 returned aSyn UTR inh 72*, KLF5 inh 15, APP transl inh -16, Ba/F3 V617F tox 0, IEC-6 cytotox -2 and BaF3 parental 6.
For CCOc1ccc2c(c1)OC1(CCC(C)C1)CC2=O (centres undefined) the results were aSyn UTR inh 30.
`COc1ccc(-c2nc(CSCC(=O)NCCCN3CCCC3=O)c(C)o2)cc1OC` gave aSyn UTR inh 5, KLF5 inh -1 and IEC-6 cytotox 1.
Cc1ccc(Cc2cnc(NC(=O)c3cccs3)s2)cc1 was read as aSyn UTR inh -91, KLF5 inh -173, APP transl inh -170, Ba/F3 V617F tox -1, IEC-6 cytotox 1 and BaF3 parental -4.
For CCCC(=O)OCCNc1cc(Sc2nc3ccccc3[nH]2)c2nonc2c1[N+](=O)[O-] the results were aSyn UTR inh -2, KLF5 inh 23, APP transl inh 74*, Ba/F3 V617F tox -2, IEC-6 cytotox 7 and BaF3 parental -1.
Screening CSCCC(NC(N)=O)C(=O)Nc1cccc(C#N)c1 (centres undefined) returned aSyn UTR inh -1, KLF5 inh -1, APP transl inh -5, Ba/F3 V617F tox -3, IEC-6 cytotox -1 and BaF3 parental 1.
For COc1cccc(CNC(=O)C(=O)N2CCC3(CC2)OCCN3S(=O)(=O)c2ccc(C)cc2)c1 the results were aSyn UTR inh 9.
For Cc1ccc2c(C(=O)CN3CCN(C(=O)c4ccco4)CC3)c(C)[nH]c2c1 the results were aSyn UTR inh -14, KLF5 inh -8, Ba/F3 V617F tox -3, IEC-6 cytotox -7 and BaF3 parental -1.
Nc1nonc1-n1nnc(C(=O)N/N=C/c2cc(Cl)ccc2O)c1CN1CCCCCC1 was read as aSyn UTR inh 50.
`Cc1cccn2c(CN3CCCC(c4ccccc4)C3)c(C(=O)N3CCOCC3)nc12` (centres undefined) gave aSyn UTR inh -15, KLF5 inh -25, APP transl inh 10, Ba/F3 V617F tox 0, IEC-6 cytotox 4 and BaF3 parental 5.
Screening Cc1ccc(S(=O)(=O)n2[nH]c(=O)cc2NC(=O)c2cccs2)cc1 returned aSyn UTR inh 8, KLF5 inh 1, APP transl inh 7, Ba/F3 V617F tox 26*, IEC-6 cytotox 0 and BaF3 parental 35*.
Nc1ccc(N2CCCCC2)cc1N1CCCCC1 was read as aSyn UTR inh 85*, KLF5 inh -15, APP transl inh 4, Ba/F3 V617F tox 2, IEC-6 cytotox 6 and BaF3 parental 5.
`CC1CCCCN1S(=O)(=O)c1ccc(S(=O)(=O)N(Cc2ccccc2)Cc2ccco2)cc1` (centres undefined) gave aSyn UTR inh 16, KLF5 inh -12, APP transl inh 58*, Ba/F3 V617F tox -3, IEC-6 cytotox 2 and BaF3 parental 4.
For CCO/N=C/c1ccc(OC)c(Oc2nc(OC)cc(OC)n2)c1 the results were aSyn UTR inh 10, KLF5 inh -20, APP transl inh -36, Ba/F3 V617F tox -4, IEC-6 cytotox -6 and BaF3 parental 3.
For COc1ccc(C(NC(=O)c2cccnc2)c2cc(Cl)c3cccnc3c2O)cc1OC (centres undefined) the results were aSyn UTR inh 76*, KLF5 inh 1, APP transl inh 74*, Ba/F3 V617F tox 1, IEC-6 cytotox 7 and BaF3 parental 5.
`CC1=CC(C)C(C(=O)O)C(C(=O)O)C1` (centres undefined) gave aSyn UTR inh 9, KLF5 inh 4, APP transl inh 18, Ba/F3 V617F tox -3, IEC-6 cytotox -1 and BaF3 parental 1.
Screening O=C(c1ccccc1)C1CCN(C(=O)C2CCC(=O)N(Cc3ccccc3F)C2)CC1 (centres undefined) returned aSyn UTR inh -5, KLF5 inh -38 and IEC-6 cytotox -2.
